Tau ThT inhib = blocks human tau fibril formation measured by thioflavin T; P10636; recombinant tau K18 P301L, heparin-induced fibrillization, ThT fluorescence; Potency, µM (top dose mostly 57.4 µM), without a hit: at the highest dose activity, negative = inhibition, usual class: inhibitors; 270,000 compounds, 2.1% hits; AID 1460; also: potency is read from the fitted curve at half-maximal effect; nearly all actives have a fitted effect of over 55% in size
Target sequence (P10636 561-689 P618L limits assumed): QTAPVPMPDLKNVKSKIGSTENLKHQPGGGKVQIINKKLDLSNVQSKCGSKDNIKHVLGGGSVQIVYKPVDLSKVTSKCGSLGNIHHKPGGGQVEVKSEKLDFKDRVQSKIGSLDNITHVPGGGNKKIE
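Recombinant human tau K18 fragment […] carrying P301L, 15 uM unlabeled plus 0.24 uM Alexa 594-labeled, was fibrillized with 20 uM heparin in 100 mM sodium acetate pH 7 for 6 hr at 37 C; 30 uM ThT fluorescence read after 1 hr.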
Tau fibril FP = blocks human tau fibril formation measured by polarization | P10636 | K18 P301L tau heparin fibrillization, Alexa594 FP, 6 h | Potency, µM (top dose mostly 57.7 µM), without a hit: at the top dose activity, negative = inhibition, actives largely listed as inhibitors | 280,000 compounds, 0.39% hits | AID 1468; also: potency is read from the fitted curve at half-maximal effect; nearly all actives have a fitted effect of over 55% in size
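Heparin (20 uM) drove fibril formation of recombinant tau K18 P301L, 15 uM unlabeled with 0.24 uM Alexa 594 label, for 6 hr at 37 C in 100 mM sodium acetate pH 7. Fluorescence polarization (555/632 nm) read 1 hr after 30 uM ThT.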
JMJD2E inh = blocks human JMJD2E demethylase activity | Potency, µM (doses to about 57.1 µM), without a hit: top-dose activity change, negative = inhibition, usual class: inhibitors | JMJD2E catalytic domain, FDH-coupled NADH fluorescence (FDH is formaldehyde dehydrogenase) | AID 2147 | B2RXH2 | 230,000 compounds, 1.6% hits; active = well fitted inhibition curve with a large enough effect, not every such curve was filed as active; inconclusive = small, poorly fitted or top-dose-only effect, or another doubt; inactive = no such curve, though single readings can be large or run the other way;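 also: potency is read from the fitted curve at half-maximal effect; 0% = wells with enzyme and -100% = buffer wells without enzyme; nearly all actives have a fitted effect of over 50% in size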
Target sequence (B2RXH2 1-337 limits assumed): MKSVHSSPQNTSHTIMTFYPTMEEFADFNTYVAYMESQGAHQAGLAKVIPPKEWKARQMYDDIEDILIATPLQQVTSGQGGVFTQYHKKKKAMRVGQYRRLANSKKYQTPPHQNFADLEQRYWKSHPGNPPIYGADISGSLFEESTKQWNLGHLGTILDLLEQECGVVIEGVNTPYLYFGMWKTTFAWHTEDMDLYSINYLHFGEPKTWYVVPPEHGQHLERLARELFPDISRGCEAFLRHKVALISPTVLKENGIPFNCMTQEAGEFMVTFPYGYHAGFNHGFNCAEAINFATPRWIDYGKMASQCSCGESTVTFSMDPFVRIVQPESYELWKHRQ
Sfp inh = inhibitors of Bacillus subtilis Sfp phosphopantetheinyl transferase; 310,000 compounds, 3.5% hits; Biochemical Sfp PPTase activity, qHTS; Potency, µM, without a hit: largest response in the series, negative = inhibition, usual class: inhibitors;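 also: the enzyme is Sfp with the accession as filed and its product quenches rhodamine fluorescence; potency is read from the fitted curve at half-maximal effect; 0% = enzyme reaction without inhibitor and -100% = no enzyme wells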
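Step 1, compound plus 15 nM Sfp-PPTase, 15 min, room temperature. Step 2, add rhodamine-CoA (5 uM) and BHQ-2-YbbR (12.5 uM). Step 3, read 525/598 nm fluorescence at 0 and 30 min.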
Coupling enz = counter-screen for Giardia aldolase inhibitors: coupling enzyme system; coupling enzyme system counterscreen, AmpLite Red fluorescence; activity change, negative = inhibition, % at 58.2 µM, hits read low; 290,000 compounds, 0.67% hits; in the data active = activity change below about -30%
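Fluorescence at 525 nm excitation and 598 nm emission measured inhibition of the coupled detection system without aldolase. Compounds (at 57.5 uM final) were preincubated 10 min at room temperature with coupling enzyme reagent before a 20 min substrate/AmpLite Red step.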
Tau fluor counter = counter-screen for tau fibril formation inhibitors; tau K18 P301L (four-repeat tau fragment) Alexa594 fluorescence, heparin fibrillization; Potency, µM (series often up to 57.7 µM), for inactives: at the highest dose activity change, negative = decrease; 280,000 compounds, 0.93% hits; also: potency is read from the fitted curve at half-maximal effect; nearly all actives have a fitted effect of over 55% in size
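Human K18 P301L tau (15 uM unlabeled plus 0.24 uM Alexa 594-labeled, final) in 100 mM sodium acetate pH 7 was mixed with compound and 20 uM heparin and incubated 6 hr at 37 C.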
Active calls of the source: *; ! = a repeat was not active; [ ] = another dose, or the depositor's remark. The list is not random: actives were taken first. Their share in the collection is about 5.3%. Unless noted, calls follow the shape of the dose curve; as a rule, active = well fitted curve in the direction sought with a large enough effect; inconclusive = small, poorly fitted or top-dose-only effect, or another doubt; inactive = no such curve, though single readings can be large; an effect the other way counts as inactive or inconclusive. Unless noted, % is scaled to controls: 0 for no effect and ±100 for the full control effect.

For N#Cc1cccc(-c2nc3cnc(N4CCOCC4)nc3n(C3CC3)c2=O)c1 the results were Sfp inh 14% and Coupling enz 3.
`O=C(O)c1cccc(S(=O)(=O)Nc2ccc([N+](=O)[O-])cc2O)c1` gave Tau ThT inhib -25%, Tau fibril FP inconclusive, JMJD2E inh inconclusive, Sfp inh inconclusive, Coupling enz 10 and Tau fluor counter -24%.
Screening CC[C@@H](c1ccccc1)n1c(=O)n2n(c1=O)[C@H]1[C@H](O)[C@H]3O[C@@H]3/C(=N/OCC(C)C)[C@@H]1CC2 returned Tau ThT inhib -10%[11.5 µM], Tau fibril FP -6%[11.6 µM], Sfp inh 0%, Coupling enz 6 and Tau fluor counter -10%[11.6 µM].
Screening CC(N)(C(=O)O)c1ccc(S(=O)(=O)O)cc1 (stereo unspecified) returned Tau ThT inhib -2%, Tau fibril FP 0%, Sfp inh 50µM* and Tau fluor counter 0%.
`CCOC(=O)c1c(NC(C)=O)sc2c1CCN(Cc1ccccc1)C2` gave Sfp inh 1% and Coupling enz 0.
Cc1ccc(C2CC(=O)Oc3cc(C)c(Cl)c(C)c32)cc1 (stereo unspecified) was read as Tau ThT inhib inconclusive, Tau fibril FP -13%[81.3 µM], Sfp inh -17%, Coupling enz 1 and Tau fluor counter -23%[81.3 µM].
N#C/C(=C\c1ccc(O)c(O)c1)C(=O)NCCCc1ccccc1 was read as Tau ThT inhib inconclusive, Tau fibril FP inconclusive, JMJD2E inh 3.2µM*, Sfp inh 63µM*!, Coupling enz 6 and Tau fluor counter inconclusive.
Screening COc1cccc(-c2nnc(-c3ccc(C)o3)o2)c1 returned Tau ThT inhib inconclusive, Tau fibril FP -1%, JMJD2E inh 0%, Sfp inh 56µM*, Coupling enz -6 and Tau fluor counter -18%.
Screening CC(C)=NNC(=O)c1c(O)c2ccccc2[nH]c1=O returned Tau ThT inhib inconclusive, Tau fibril FP -1%, JMJD2E inh inconclusive, Sfp inh -6%, Coupling enz -6 and Tau fluor counter -16%.
`CC(Sc1nnc(NC2CCCCC2)s1)C(=O)Nc1ccc2c(c1)C(=O)c1ccccc1C2=O` (stereo unspecified) gave Tau ThT inhib inconclusive, Tau fibril FP 14%, JMJD2E inh -8%, Sfp inh 6%, Coupling enz -7 and Tau fluor counter 16µM*[quencher].
CCCC1CC(C)(C(=O)CSc2n[nH]c(-c3ccccc3)n2)OC1=O (stereo unspecified) was read as Tau ThT inhib -4%, Tau fibril FP -14%, JMJD2E inh -13%, Sfp inh 79µM*, Coupling enz 1 and Tau fluor counter -15%.
For Nc1ncnc(Sc2ncccn2)c1[N+](=O)[O-] the results were Tau ThT inhib inconclusive, Tau fibril FP -4%, JMJD2E inh inconclusive, Sfp inh 35µM*, Coupling enz -3 and Tau fluor counter inconclusive.
O=C(CSc1ccc(-c2ccccn2)nn1)N1CCCCC1 was read as Tau ThT inhib -8%, Tau fibril FP -3%, JMJD2E inh -17%, Sfp inh -19%, Coupling enz -1 and Tau fluor counter -6%.
Screening CCc1oc2ccccc2c1C(=O)c1cc(I)c(O)c(I)c1 returned Sfp inh 40µM*.
`CCCCC(=O)Nc1sc2c(c1-c1nc3ccccc3s1)CCN(C(C)=O)C2` gave Tau ThT inhib inconclusive, Tau fibril FP 11%, JMJD2E inh inconclusive, Sfp inh inconclusive, Coupling enz -2 and Tau fluor counter 1%.
Screening CC(=O)c1ccc(N2CCN(C(=O)C3CCN(S(=O)(=O)c4cccc5nonc45)CC3)CC2)cc1 returned Tau ThT inhib -15%, Tau fibril FP 11% and Tau fluor counter -6%.
CC[C@H](C)[C@H](NC(=O)[C@H](CC(C)C)NC(=O)[C@@H](N)CO)C(=O)NCC(=O)N[C@@H](CCCCN)C(=O)N[C@H](C(=O)O)C(C)C was read as Sfp inh -7% and Coupling enz 1.
For O=C(NCc1ccc2[nH]c3c(c2c1)CCCC3)N1CCOCC1 the results were Tau ThT inhib inconclusive, Tau fibril FP -10%, JMJD2E inh inconclusive, Sfp inh -18%, Coupling enz -53* and Tau fluor counter -14%.
For Cc1cccc(OCC(=O)NC2CCCC2)c1 the results were Sfp inh -3% and Coupling enz 0.
COc1ccccc1CNC(=O)COCc1cc(-c2cccs2)on1 was read as Tau ThT inhib -11%, Tau fibril FP 2% and Tau fluor counter -16%.
Screening O=C(N/N=C\c1ccc(Sc2ccccn2)o1)c1cccc(F)c1 returned Tau ThT inhib -2%, Tau fibril FP -9%, JMJD2E inh -4%, Sfp inh 11%, Coupling enz 1 and Tau fluor counter -12%.
`CCN(CC)S(=O)(=O)c1cccc2cccnc12` gave Tau ThT inhib -6%, Tau fibril FP 3%, JMJD2E inh 11%, Sfp inh 21%, Coupling enz -4 and Tau fluor counter -10%.
Cc1ccc(Cl)cc1NC(=O)C1CCCN(S(=O)(=O)c2c(C)noc2/C=C/N(C)C)C1 (stereo unspecified) was read as Tau ThT inhib inconclusive, Tau fibril FP 0% and Tau fluor counter inconclusive.
`COc1ccc(N=Cc2sc(O)c3ccccc23)cc1` gave Tau ThT inhib inconclusive, Tau fibril FP inconclusive, JMJD2E inh inconclusive, Sfp inh -15%, Coupling enz -6 and Tau fluor counter 7.1µM*[quencher].
Screening Brc1ccc(CSc2nnc(-c3ccco3)o2)cc1 returned Tau ThT inhib 11%, Tau fibril FP -4%, JMJD2E inh -4%, Sfp inh 56µM*, Coupling enz -1 and Tau fluor counter 5%.
Screening Nc1nc(-c2ccc3c(c2)CCO3)cs1 returned Tau ThT inhib -17%, Tau fibril FP inconclusive, JMJD2E inh 3%, Sfp inh -12%, Coupling enz 0 and Tau fluor counter -20%.
`O=C1COc2ccc(N3C(=O)C=CC3=O)cc2N1` gave Tau ThT inhib 0%, Tau fibril FP -14%, JMJD2E inh 1%, Sfp inh 4µM*, Coupling enz 5 and Tau fluor counter -2%.
Screening Cc1[nH]c2ccccc2c1/C=N/Nc1nc2ccccc2[nH]1 returned Tau fibril FP -5%, JMJD2E inh 0%, Sfp inh 11%, Coupling enz -1 and Tau fluor counter inconclusive.
Cc1ccccc1Cn1c(=O)n(CCCCC(=O)NCCc2ccccc2)c(=O)c2ccccc21 was read as Tau ThT inhib -7%, Tau fibril FP 4% and Tau fluor counter -5%.

Compound activity deposited in PubChem by National Center for Advancing Translational Sciences (NCATS).
